MCF10A rereplic – DNA re-replication induction in MCF 10a cells; MCF 10A DNA re-replication, Hoechst nuclear intensity, 48 h; Potency, µM (highest dose often 46.1 µM), for the others: at the top dose activity, positive = re-replication, hits mostly activators; 350,000 tested, 2.9% active; AID 624296; further: % of control where 0% means no effect; nearly all actives have a fitted effect of over 50% in size
HT1080NT lethal – kills 2HG-producing HT-1080-NT fibrosarcoma cells | HT-1080-NT fibrosarcoma viability, CellTiter-Glo ATP luminescence, 48 h | Potency, µM (doses to about 46.1 µM), for inactives: top-dose activity, negative = less viability, usual class: cytotoxic | 360,000 tested, 1.6% active | AID 686970;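 further: NT is the 2HG producing partner of a matched IDH1 knockdown line; 0% = DMSO-treated cells and -100% = media-only wells without cells; nearly all actives have a fitted effect of over 55% in size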
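HT-1080-NT; 750 cells/well; 5% FBS RPMI; 48 h compound, 37 degrees C; CellTiter-Glo luminescence; curve fitting and curve-class assignment.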
SW480 rereplic – induces DNA re-replication in SW480 colon adenocarcinoma cells; SW480 DNA re-replication, Hoechst DNA content imaging, 48 h; Potency, µM (top dose mostly 46.1 µM), for the others: at the highest dose re-replication activation, most hits filed as activators; 340,000 tested, 1.8% active; AID 624297; further: % of control where 0% means no effect; nearly all actives have a fitted effect of over 55% in size
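First, 250 cells per well were seeded. Next, compound or vehicle (23 nL) was pinned in, plates sat 48 hr at 37 C. Finally Hoechst was added for 40 min before fluorescence scanning.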
KB-V1 cytotox – KB-V1 MDR subline cytotoxicity | KB-V1 MDR cells viability, CellTiter-Glo, 72 h | Potency, µM (titrated, usually from 46.1 µM), most hits filed as cytotoxic | 400,000 tested, 3.4% active; further: on the % scale 0 is the no-effect control and ±100 the full control effect; nearly all actives have a fitted effect of over 60% in size
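KB-V1 MDR subline cells in DMEM (phenol-red free, 10% FBS) exposed to compounds in qHTS concentration series for 72 h at 37 degrees C. Viability read by CellTiter-Glo luminescence; concentration-effect curves fitted after normalization and correction.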
KB-3-1 cytotox – KB-3-1 parental cell cytotoxicity. KB-3-1 viability, CellTiter-Glo ATP luminescence, 72 h. 400,000 tested, 1.4% active. AID 1347075. Potency, µM (highest dose often 46.1 µM), hits mostly cytotoxic; further: on the % scale 0 is the no-effect control and ±100 the full control effect; nearly all actives have a fitted effect of over 60% in size
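Using CellTiter-Glo luminescence, growth of non-resistant KB-3-1 adenocarcinoma cells is assessed 72 h after pin-tool compound addition at 37 °C. Normalized responses across the concentration series yield fitted curves.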
HT1080 IDH1KD tx – kills HT-1080 cells with IDH1 knockdown. HT-1080 IDH1 knockdown viability, ATP luminescence, 48 h. Potency, µM (titrated, usually from 46.1 µM), for inactives: at the highest dose activity, negative = toxicity, actives largely listed as cytotoxic. 360,000 tested, 2% active;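 further: 0% = DMSO wells and -100% = cell-free medium wells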
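IDH1KD HT-1080 cells, 750/well, RPMI + 5% FBS; compound pinned after 2 h settling; 48 h, 37 °C; CellTiter-Glo luminescence; % activity normalised to DMSO and no-cell wells; curves fitted, classed by r2 and efficacy.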
Active calls of the source: *; [ ] = another dose, or the depositor's remark. Shown are actives, neighbours in structure and some others; about 7.9% of the full set was active somewhere. The call rests on the fitted dose curve; in most records, active means well fitted curve in the direction sought with a large enough effect; inconclusive means small, poorly fitted or top-dose-only effect, or another doubt; inactive means no such curve, though single readings can be large; an effect the other way counts as inactive or inconclusive. Potency means the concentration at half of the fitted maximal effect.

Results for COc1c(N2CCN(C(=S)NCc3ccccc3)C(C)C2)c(F)cc2c(=O)c(C(=O)O)cn(C3CC3)c12 (configuration not stated) ?
MCF10A rereplic: 1.7%; HT1080NT lethal: inconclusive; SW480 rereplic: -0.4%[9.22 µM]; KB-V1 cytotox: inactive; KB-3-1 cytotox: inconclusive; HT1080 IDH1KD tx: 18.4µM*

What do the screens show for `CCOc1ccccc1C(=O)Nc1cc2c(cc1N1CCCCC1)n(C)c(=O)n2C`?
KB-V1 cytotox: inconclusive; KB-3-1 cytotox: inactive

What do the screens show for `CCCCOc1ccc(Br)cc1CSC(=N)N`?
MCF10A rereplic: inconclusive; HT1080NT lethal: 23.1µM*; SW480 rereplic: inconclusive; KB-V1 cytotox: 8.2µM*; KB-3-1 cytotox: 23.1µM*; HT1080 IDH1KD tx: 18.4µM*

What do the screens show for `Cc1ccc(S(=O)(=O)Oc2ccccc2)cc1`?
MCF10A rereplic: -1.7%; HT1080NT lethal: 2.3%; SW480 rereplic: -3.6%; KB-V1 cytotox: inactive; KB-3-1 cytotox: inactive; HT1080 IDH1KD tx: 3.0%

Results for COCCCNC(=O)c1cnn(-c2ccc(F)cc2F)c1C1CCNCC1 ?
KB-V1 cytotox: inactive; KB-3-1 cytotox: inactive

What do the screens show for `CCOc1ccc(CC(=O)Nc2ccc(NC(=O)c3ccco3)cc2)cc1OCC`?
MCF10A rereplic: 9.3%; HT1080NT lethal: -23.7%; SW480 rereplic: 2.9%; KB-V1 cytotox: inconclusive; KB-3-1 cytotox: inactive; HT1080 IDH1KD tx: 11.6µM*

Results for CCC(=O)O[C@]1(C(=O)CCl)[C@@H](C)C[C@H]2[C@@H]3CCC4=CC(=O)C=C[C@]4(C)[C@@]3(F)[C@@H](O)C[C@@]21C ?
MCF10A rereplic: inconclusive; HT1080NT lethal: -26.2%; SW480 rereplic: 16.7%; KB-V1 cytotox: inconclusive; KB-3-1 cytotox: inactive; HT1080 IDH1KD tx: 1.6%

Results for NC(c1csc(Nc2nncc3ccccc23)n1)c1ccccc1Cl (configuration not stated) ?
HT1080NT lethal: inconclusive; KB-V1 cytotox: inactive; KB-3-1 cytotox: inactive; HT1080 IDH1KD tx: -23.3%

Results for O=c1oc2ccccc2cc1-c1csc(Nc2nc3c(F)cccc3s2)n1 ?
MCF10A rereplic: 5.8µM*; HT1080NT lethal: -9.8%; KB-V1 cytotox: inconclusive; KB-3-1 cytotox: 16.4µM*; HT1080 IDH1KD tx: inconclusive

What do the screens show for `CCO/C=N/Nc1nc(C(F)(F)F)nc2c1cnn2Cc1ccccc1`?
MCF10A rereplic: 18.4µM*; HT1080NT lethal: -18.6%; SW480 rereplic: inconclusive; KB-V1 cytotox: inactive; KB-3-1 cytotox: inactive; HT1080 IDH1KD tx: -17.1%

How did CC(C)Nc1oc(Cc2cccc3ccccc23)nc1C#N do in these assays?
MCF10A rereplic: 18.1%; HT1080NT lethal: -3.7%; SW480 rereplic: -4.8%; KB-V1 cytotox: 16.4µM*; KB-3-1 cytotox: inactive; HT1080 IDH1KD tx: -12.9%

What do the screens show for `COc1ccc2nc(SCC(=O)NC3CCCCC3C)[nH]c2c1` (configuration not stated)?
MCF10A rereplic: 16.3%; HT1080NT lethal: inconclusive; SW480 rereplic: inconclusive; KB-V1 cytotox: inconclusive; KB-3-1 cytotox: inconclusive; HT1080 IDH1KD tx: inconclusive

How did CCOC(=O)NC(NC(=S)Nc1ccc(OC)cc1)C(Cl)(Cl)Cl (configuration not stated) do in these assays?
MCF10A rereplic: -2.9%; HT1080NT lethal: 1.3%; SW480 rereplic: 23.6%; KB-V1 cytotox: inactive; KB-3-1 cytotox: inactive; HT1080 IDH1KD tx: -4.1%

What do the screens show for `COc1cc(/C=C2\SC(=Nc3ccc(O)cc3)NC2=O)cc(OC)c1OC`?
MCF10A rereplic: inconclusive; HT1080NT lethal: 3.66µM*; SW480 rereplic: 3.26µM*; KB-V1 cytotox: inactive; KB-3-1 cytotox: 4.61µM*; HT1080 IDH1KD tx: 2.91µM*

How did O=C(O)c1cn(-c2ccc(F)cc2)c2cc(N3CCNCC3)c(F)cc2c1=O do in these assays?
MCF10A rereplic: 6.2%; HT1080NT lethal: -8.7%; SW480 rereplic: 24.0%; KB-V1 cytotox: inactive; KB-3-1 cytotox: inactive; HT1080 IDH1KD tx: -1.7%

How did Cc1ccc(Cl)cc1N1CCN(S(=O)(=O)c2ccc3c(c2)oc(=O)n3C)CC1 do in these assays?
MCF10A rereplic: 2.0%; HT1080NT lethal: -2.1%; SW480 rereplic: 6.6%; KB-V1 cytotox: 13µM*; KB-3-1 cytotox: inactive; HT1080 IDH1KD tx: 6.5%

Results for Cc1ccc(NC(=O)c2ccccc2OCc2c(C)noc2C)cc1S(=O)(=O)N(C)C ?
MCF10A rereplic: -0.6%; HT1080NT lethal: 1.9%; SW480 rereplic: 0.7%; KB-V1 cytotox: 2.31µM*; KB-3-1 cytotox: inactive; HT1080 IDH1KD tx: -0.7%

How did COc1ccccc1C(=O)COC(=O)Cc1n[nH]c(=O)c2ccccc12 do in these assays?
MCF10A rereplic: -1.7%; HT1080NT lethal: 5.7%; SW480 rereplic: -4.9%; KB-V1 cytotox: inactive; KB-3-1 cytotox: inactive; HT1080 IDH1KD tx: 0.2%

What do the screens show for `Cc1cccc(CNC(=O)c2ccc(NC(=O)N3CCSc4ccccc43)cc2)c1`?
KB-V1 cytotox: inactive; KB-3-1 cytotox: inactive

Results for Cc1ccccc1-c1cnc(C(O)c2c(C)cccc2C)[nH]1 (configuration not stated) ?
HT1080NT lethal: -2.4%; KB-V1 cytotox: inactive; KB-3-1 cytotox: inconclusive; HT1080 IDH1KD tx: -10.2%

What do the screens show for `N#Cc1c(NCCN)nc(-c2ccco2)c2c1CCCC2`?
MCF10A rereplic: 11.6µM*; HT1080NT lethal: inconclusive; SW480 rereplic: 18.4µM*; KB-V1 cytotox: inconclusive; KB-3-1 cytotox: inconclusive; HT1080 IDH1KD tx: inconclusive

Results for Cc1ccc(C(=O)N2C(=S)C(c3ccc(F)cc3)=NC23CCN(C)CC3)cc1 ?
MCF10A rereplic: inconclusive; HT1080NT lethal: inconclusive; SW480 rereplic: inconclusive; KB-V1 cytotox: inconclusive; KB-3-1 cytotox: inactive; HT1080 IDH1KD tx: 18.4µM*

Results for COc1ccc(Cl)cc1NC(=O)Cn1c(=O)n(Cc2ccco2)c(=O)c2ccc(C(=O)NC3CCCC3)cc21 ?
KB-V1 cytotox: inactive; KB-3-1 cytotox: inactive

Results for COn1c2c(c3c4nonc4ccc31)CCCC2 ?
MCF10A rereplic: 9.7%; HT1080NT lethal: -4.5%; SW480 rereplic: 3.0%; KB-V1 cytotox: 18.4µM*; KB-3-1 cytotox: inactive; HT1080 IDH1KD tx: inconclusive

Results for FC(F)(F)c1nc2ccccc2n2c(-c3c(Cl)cccc3Cl)nnc12 ?
MCF10A rereplic: 17.1%; HT1080NT lethal: -9.5%; SW480 rereplic: 3.4%; KB-V1 cytotox: inactive; KB-3-1 cytotox: inconclusive; HT1080 IDH1KD tx: -5.3%

How did Cc1cc(C)c2nc(N3CCC(C(=O)NCCCN4CCCCC4)CC3)sc2c1 do in these assays?
MCF10A rereplic: inconclusive; HT1080NT lethal: 23.1µM*; SW480 rereplic: 14.5%; KB-V1 cytotox: inconclusive; KB-3-1 cytotox: inconclusive; HT1080 IDH1KD tx: 18.4µM*

Results for CCCCCn1c(CNC(=O)c2cccs2)nc2ccccc21 ?
MCF10A rereplic: 27.6%; HT1080NT lethal: 12.6µM*; SW480 rereplic: 5.9%; KB-V1 cytotox: inactive; KB-3-1 cytotox: inactive; HT1080 IDH1KD tx: 8.4%[9.24 µM]

What do the screens show for `Cc1ccc2nc(Cl)c(/C=N/NC(=O)c3ccccc3O)cc2c1`?
MCF10A rereplic: inconclusive; HT1080NT lethal: inconclusive; SW480 rereplic: -61.2%; KB-V1 cytotox: inactive; KB-3-1 cytotox: inactive; HT1080 IDH1KD tx: inconclusive
